Experimental findings from PubChem BioAssay (Tox21) are described below.

The nature of test [1]: qHTS assay to identify small molecule antagonists of the vitamin D receptor (VDR) signaling pathway - cell viability counter screen (AID 743225). Also: nearly all actives have a fitted effect of over 50% in size. The procedure, abridged: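 VDR-UAS-bla HEK 293T cells were plated and incubated 4 h at 37C, then dosed with compound plus 3 nM (final) 1-alpha,25-dihydroxyvitamin D3 for 16 h. After the 2 h beta-lactamase read, viability in the same wells was read as CellTiter-Glo luminescence after 30 min at room temperature.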
(qHTS replaces the single test concentration by a dilution series.)

The nature of test [2]: qHTS assay to identify small molecule agonists of the NFkB signaling pathway (AID 1159509; active = well fitted curve in the direction sought with a large enough effect in the signal ratio in the repeat runs, not every such curve was filed as active; the % refers to the signal ratio). The method in brief: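 Beta-lactamase reporter assay run in quantitative high-throughput format on an NF-kB-responsive ME-180 line, with 5 hr compound treatment and a FRET-based blue/green fluorescence readout.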
Test [3] in a line: qHTS assay to identify small molecule agonists of the endoplasmic reticulum stress response signaling pathway (AID 1159516; active = well fitted activation curve with a large enough effect in the signal ratio in the repeat runs, not every such curve was filed as active; the % refers to the signal ratio). The method in brief:
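Fluorescence at 460 and 530 nm (405 nm excitation) reports beta-lactamase from an ER stress response element in HeLa cells treated 5 hr at 37 C.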

A short description of test [4]: qHTS assay to identify small molecule agonists of the endoplasmic reticulum stress response signaling pathway - cell viability counter screen (AID 1159517; calls by dose curve; also: nearly all actives have a fitted effect of over 50% in size). The method in brief: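 Cytotoxicity of test compounds toward ESRE-bla HeLa cells was assessed after 5 hr exposure. The luminescent CellTiter-Glo signal was measured 30 min after reagent addition.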
The target in test [5] is Nuclear receptor ROR-gamma (Homo sapiens) (UniProt P51449). As to the kind of experiment: qHTS assay to identify small molecule antagonists of the retinoid-related orphan receptor gamma (ROR-gamma) signaling pathway (AID 1159521; also: nearly all actives have a fitted effect of over 50% in size; also: potency is read from the fitted curve at half-maximal effect). The method in brief:
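Tet-on ROR-gamma CHO cells with ROR response element-luciferase reporter; compounds added 2 hr before 1 uM doxycycline induction, then 16 hr at 37 C. Antagonism scored as decreased ONE-Glo luminescence.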

The nature of test [6]: qHTS assay to identify small molecule agonists of the AP-1 signaling pathway (AID 1159526; calls by dose curve).
Test [7] concerns the target Retinoic acid receptor RXR-alpha (Homo sapiens) (UniProt P19793). As to the kind of experiment: qHTS assay to identify small molecule agonists of the RXR signaling pathway (AID 1159527; calls by dose curve; also: nearly all actives have a fitted effect of over 35% in size). The procedure, abridged: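 GeneBLAzer RXR-alpha-UAS-bla HEK 293T cells in 2% charcoal-stripped FBS medium were exposed to compounds for 16 hr at 37 C in agonist mode. Beta-lactamase reporter read as 460/530 nm FRET ratio after 2 hr substrate loading.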

A short description of test [8]: qHTS assay to identify small molecule agonists of the RXR signaling pathway - cell viability counter screen (AID 1159529). Also: nearly all actives have a fitted effect of over 50% in size. Also: potency is read from the fitted curve at half-maximal effect. The procedure, abridged:
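RXR-alpha-UAS-bla HEK 293T cells in medium with 2% charcoal-stripped FBS were pre-incubated 5 hr, then compound-treated 16 hr at 37 C. Viability was read by CellTiter-Glo luminescence in the same wells as the beta-lactamase assay, with tetraoctyl ammonium bromide as positive control.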

The nature of test [9]: qHTS assay to identify small molecule antagonists of the retinoid acid receptor (RAR) signaling pathway - cell viability counter screen (AID 1159551). Also: nearly all actives have a fitted effect of over 35% in size. The procedure, abridged: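 In this counter screen, the RARE-luciferase line C3RL4 was exposed for 6 h at 37 C and 5% CO2 to compounds with retinol at 1 uM final. Cellular ATP, read by luminescence, served as the viability measure.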

Test [10] is described as follows: qHTS assay to identify small molecule antagonists of the retinoic acid receptor (RAR) signaling pathway (AID 1159552; also: nearly all actives have a fitted effect of over 50% in size; also: potency is read from the fitted curve at half-maximal effect). The method in brief:
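Retinol signaling pathway inhibitors screened in C3RL4 RARE-luciferase reporter cells seeded overnight at 37 C, then compounds added with 1 uM (final) retinol as pathway substrate. After 6 hr at 37 C, luciferase luminescence read after 30 min at room temperature.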

Test [11] is described as follows: qHTS assay to identify small molecule agonists of the retinoic acid receptor (RAR) signaling pathway (AID 1159553). As to conditions: C3RL4 RARE luciferase reporter, agonist, 6 h; activation: at 73.3 µM (top of the series). The method in brief:
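In this cell-based screen, 1,000 C3RL4 cells per well were cultured overnight, dosed with test chemicals in DMSO for 6 hr, and assessed for RARE luciferase luminescence.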

A short description of test [12]: qHTS assay to identify small molecule agonists of the AP-1 signaling pathway - cell viability counter screen (AID 1159525; calls by dose curve; also: nearly all actives have a fitted effect of over 55% in size). The procedure, abridged: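 Each titration point was normalised to DMSO and tetra n-octyl ammonium bromide controls. The read was Cell Titer Glo luminescence after 30 min at RT, following 5 h compound exposure of ME-180 AP-1-bla cells at 37 °C.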

Test [13] in a line: qHTS assay to identify small molecule antagonists of the retinoid-related orphan receptor gamma (ROR-gamma) signaling pathway - cell viability counter screen (AID 1159520). Also: nearly all actives have a fitted effect of over 50% in size. The procedure, abridged: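 Tet-on ROR gamma CHO cells (1,000/well) were plated 4 hr, given compounds in DMSO for 2 hr at 37 C, then induced with 1 uM final doxycycline for 16 hr. Viability was read as ATP by CellTiter-Glo luminescence after 30 min.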

Inconclusive results are not listed. Activity calls are given as the source filed them. Unless noted, calls follow the shape of the dose curve; as a rule, active = well fitted curve in the direction sought with a large enough effect in the repeat runs; inconclusive = weak or mixed curves; inactive = no such curve, though single readings can be large; an effect the other way counts as inactive or inconclusive.

Sequence of Retinoic acid receptor RXR-alpha (Homo sapiens) (P19793 whole entry, looked up): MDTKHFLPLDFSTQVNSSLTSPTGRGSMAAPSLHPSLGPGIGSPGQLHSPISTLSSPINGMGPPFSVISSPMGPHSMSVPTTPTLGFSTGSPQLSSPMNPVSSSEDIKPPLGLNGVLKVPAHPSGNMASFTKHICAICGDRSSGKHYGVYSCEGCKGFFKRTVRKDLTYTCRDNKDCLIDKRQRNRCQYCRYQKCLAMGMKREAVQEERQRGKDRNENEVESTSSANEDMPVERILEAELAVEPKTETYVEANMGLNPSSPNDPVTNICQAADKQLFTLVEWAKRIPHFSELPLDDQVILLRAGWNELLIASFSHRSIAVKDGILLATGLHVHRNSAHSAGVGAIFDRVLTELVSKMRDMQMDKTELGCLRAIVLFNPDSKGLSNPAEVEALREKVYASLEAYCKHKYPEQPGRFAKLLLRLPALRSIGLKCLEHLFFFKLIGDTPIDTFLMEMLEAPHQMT

Take `CN1C(=O)OC(C)(C)C1=O`: the Potency result in test [1], in test [2], in test [3], in [4], in [5] and in test [6] was “inactive” in each case. The Potency entry in test [7], in test [8], in test [9], in test [10] and in [11] was “inactive” each time.
Regarding `COc1cc(C(=O)NCCCCCC(=O)O)cc(OC)c1OC`, the Potency entry in test [1], in [2], in [3], in test [4], in test [5] and in test [12] was “inactive” in each case. The Potency result in test [6], in test [7], in test [8], in [9], in test [10] and in test [11] was “inactive” each time.
Consider `Cc1cc(O)ccc1O`, for which the Potency entry in test [1], in test [2], in [3], in test [4] and in test [7] was “inactive” in each case. For the same molecule, the values for the Potency in [5] and in [8] were 24.6 µM (active) and 22.1 µM (active), respectively.
As for `O=C(O)CCC(=O)C(=O)O`, the Potency result in test [2], in [3], in test [4], in test [5], in test [12] and in test [6] was “inactive” each time. The Potency result in test [7], in test [8], in test [9] and in test [10] was “inactive” throughout.
Regarding `COc1cc(N)c(Cl)cc1C(=O)NC1CCN(CCCOc2ccc(F)cc2)CC1OC` (centres undefined), the Potency entry in [2], in [3], in test [4], in test [5], in [12] and in test [6] was “inactive” each time. The Potency entry in [8], in test [9], in [10] and in [11] was “inactive” each time.
Turning to `COC(=O)[C@H]1[C@H]2C[C@@H]3c4[nH]c5cc(OC)ccc5c4CCN3C[C@H]2C[C@@H](OC(=O)/C=C/c2ccc(O)c(OC)c2)[C@@H]1OC`, the Potency entry in [1], in [2], in [3], in [4], in test [12] and in test [6] was “inactive” each time. Further, the Potency result in test [8] and in test [9] was “inactive” throughout. Moreover, in [5], the Potency is 13.3 µM (active).
`Cc1cccc(O)c1N`: the Potency result in [1], in test [2], in [3], in test [4], in [13] and in [8] was “inactive” in each case. Besides, the Potency entry in test [9] and in test [10] was “inactive” each time. In addition, the Potency in [5] is 13.8 µM (active).
For `CC(=O)N/N=C/c1ccc([N+](=O)[O-])o1`, the Potency entry in [1], in test [2], in test [3], in [4], in test [5] and in test [6] was “inactive” throughout. Also, the Potency entry in test [8] and in test [9] was “inactive” throughout. The Potency in test [10] is 29.8 µM (active).
`O=[N+]([O-])c1cc(C2CCCCC2)c(O)c([N+](=O)[O-])c1`: the Potency entry in [2], in test [3], in test [4], in test [12], in test [7] and in [9] was “inactive” each time. Further, the Potency in [5] was 4.31 µM (active).
On to `CC(C)Nc1cccnc1N1CCN(C(=O)c2cc3cc(NS(C)(=O)=O)ccc3[nH]2)CC1`, for which the Potency result in test [2], in test [3], in [4], in test [13], in [12] and in test [6] was “inactive” in each case. Moreover, the Potency result in [7], in test [8], in test [9] and in test [10] was “inactive” throughout.
Regarding `CC(C)(C)CC(=O)OCC(=O)[C@@]1(O)CC[C@H]2[C@@H]3CCC4=CC(=O)C=C[C@]4(C)[C@H]3[C@@H](O)C[C@@]21C`, the Potency result in test [2], in test [3], in test [4], in test [13], in test [6] and in test [9] was “inactive” in each case. Also, the Potency result in test [11] is “inactive”. For the same molecule, the Potency is 26.6 µM (active) in test [5] and 33.5 µM (active) in test [10].
Take `O=c1[nH]ncc2ccccc12`: the Potency entry in [1], in test [2], in test [3], in test [4], in [5] and in test [12] was “inactive” each time. For the same molecule, the Potency entry in test [6], in test [8], in test [9], in test [10] and in test [11] was “inactive” in each case.
